{
  "source": "PubChem BioAssay (Tox21)",
  "note": "Inconclusive results are not listed. A number with no mark means an inactive call. Calls follow the shape of the dose curve; as a rule, active = well fitted cell-killing curve with a large enough effect in the repeat runs; inconclusive = weak or mixed curves, or effect the other way; inactive = flat fitted curve, though single readings scatter. % is scaled to controls: 0 for no effect and ±100 for the full control effect.",
  "data": [
    {"experiment": "qHTS assay to identify small molecule antagonists of the retinoid acid receptor (RAR) signaling pathway - cell viability counter screen (AID 1159551); also: nearly all actives have a fitted effect of over 35% in size", "details": "C3RL4 cells viability, ATP luminescence (CellTiter-Glo), 6 h; series mostly up to 92.4 µM; activity change, negative = cytotoxicity: at the top concentration", "summary_of_the_method": "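Luminescent ATP quantitation (CellTiter-Glo) gave cell viability in C3RL4 cells exposed to test chemicals for 6 h at 37 C alongside 1 uM final retinol.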", "values": [
      {"molecule": "CN(C)CCN(C)C", "activity change, negative = cytotoxicity": "0.346%"},
      {"molecule": "O=C(CCl)NCO", "activity change, negative = cytotoxicity": "-0.389%"},
      {"molecule": "Cc1ccc2c(c1)C1CN(C)CCC1N2", "note": "(stereo not drawn)", "activity change, negative = cytotoxicity": "2.36% [at 19 µM]"},
      {"molecule": "CCC(=O)c1ccc(Cl)cc1", "activity change, negative = cytotoxicity": "0.021%"},
      {"molecule": "O=[N+]([O-])c1cccc(CCl)c1", "activity change, negative = cytotoxicity": "1.78%"},
      {"molecule": "CCOC(=O)NC(C)(C)Cc1ccc(Cl)cc1", "activity change, negative = cytotoxicity": "0.492% [at 42.5 µM]"},
      {"molecule": "CCOC(=O)C(Cl)Cc1cc(-n2nc(C)n(C(F)F)c2=O)c(F)cc1Cl", "note": "(stereo not drawn)", "activity change, negative = cytotoxicity": "-0.721%"},
      {"molecule": "CCCCS(=O)(=O)Cl", "activity change, negative = cytotoxicity": "2.07%"},
      {"molecule": "S=C=S", "activity change, negative = cytotoxicity": "-2.2%"},
      {"molecule": "c1ccc2c(c1)CCNC2", "activity change, negative = cytotoxicity": "1.83%"},
      {"molecule": "C#CCOC(=O)/C=C(C)/C=C/CC(C)CCCC(C)C", "note": "(stereo not drawn)", "activity change, negative = cytotoxicity": "-0.245%"},
      {"molecule": "CCCCCCCCSC(=O)Oc1cc(Cl)nnc1-c1ccccc1", "activity change, negative = cytotoxicity": "2.1%"},
      {"molecule": "O=[N+]([O-])CCO", "activity change, negative = cytotoxicity": "0.353%"},
      {"molecule": "CN=CNc1ccc(C)cc1C", "activity change, negative = cytotoxicity": "4.9%"},
      {"molecule": "Cc1ccc(S(=O)(=O)N[C@@H](CCCCN)C(=O)CCl)cc1", "activity change, negative = cytotoxicity": "10.2% [at 42.5 µM]"},
      {"molecule": "CCCN1CCC[C@@H]2Cc3nc(N)ncc3C[C@H]21", "activity change, negative = cytotoxicity": "-1.96% [at 42.5 µM]"},
      {"molecule": "ClCCCCCCCl", "activity change, negative = cytotoxicity": "-0.0562%"},
      {"molecule": "CCC1(c2cccc(O)c2)CCCCN(C)C1", "note": "(stereo not drawn)", "activity change, negative = cytotoxicity": "0.705% [at 42.5 µM]"},
      {"molecule": "COc1ccccc1OC", "activity change, negative = cytotoxicity": "0.969%"},
      {"molecule": "C=C(C)[C@H]1CN[C@H](C(=O)O)[C@H]1CC(=O)O", "activity change, negative = cytotoxicity": "6.62% [at 42.5 µM]"},
      {"molecule": "CCSC(=O)Cl", "activity change, negative = cytotoxicity": "0.0305%"},
      {"molecule": "CCN1CCCC1CNC(=O)C(O)(c1ccccc1)c1ccccc1", "note": "(stereo not drawn)", "activity change, negative = cytotoxicity": "1.13% [at 42.5 µM]"},
      {"molecule": "ClCCCCl", "activity change, negative = cytotoxicity": "-2.75%"},
      {"molecule": "O=C(O)C(F)(F)C(F)(F)C(F)(F)C(F)(F)C(F)(F)C(F)(F)F", "activity change, negative = cytotoxicity": "0.697%"},
      {"molecule": "ClC(Cl)(Cl)Cl", "activity change, negative = cytotoxicity": "2.98%"},
      {"molecule": "CCOP(=O)(CN(CCO)CCO)OCC", "activity change, negative = cytotoxicity": "2.69%"},
      {"molecule": "CCC(C)C(C)(COC(N)=O)COC(N)=O", "note": "(stereo not drawn)", "activity change, negative = cytotoxicity": "-0.143% [at 42.5 µM]"},
      {"molecule": "CC(=O)CN(CC(C)=O)N=O", "activity change, negative = cytotoxicity": "0.862%"}
    ]}
  ]
}
